# Measurements reported in PubChem BioAssay (NCATS).
# Inconclusive results are not listed. Unmarked numbers belong to inactive results. Active and inactive are the calls of the source. Calls follow the shape of the dose curve; as a rule, active = well fitted inhibition curve with a large enough effect; inconclusive = small, poorly fitted or top-dose-only effect; inactive = flat fitted curve, though single readings scatter. *1 amine or outer side, *2 acyl side, *3 side chain or, on linkers, in order; H or OH if unused. Where a SMILES comes first, the peptide text is derived from it. Bridges are numbered along the chain shown (N, C = ends). [ ]: non-standard residue; d: D form. The star is where a group is joined. ξ: configuration not given here. X10 = NC1=NCCC(C(N[*:1])C(=O)[*:2])N1; ΔAla(3-NHCONH2) = NC(=O)NC=C(N)C(=O)O; ξβ3hOrn = NCCCC(N)CC(=O)*; Dap = NC[CH](N)C(=O)O
# Test system: Zika virus NS2B-NS3 protease
# Assay: Primary screen GU AMC qHTS for Zika virus inhibitors (AID 1347154); also: nearly all actives have a fitted effect of over 70% in size;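 as to activity change, negative = inhibition: 0% = no-inhibitor control and -100% = no-enzyme control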
# Settings: Zika NS2B-NS3 unlinked protease, AMC fluorogenic substrate; series mostly up to 54.1 µM; activity change, negative = inhibition: at the top concentration
# Summary of the method: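 Fluorogenic AMC-substrate cleavage by noncovalent NS2B-NS3 protease complex (25 nM, pH 8.0 Tris buffer with Tween 20) followed for 15 minutes at room temperature (~20% conversion). Percent inhibition from ex340/em450 signal change, fitted by 4-parameter Hill equation.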
# Potency is read from the fitted curve at half-maximal effect.
Compound,Potency,"activity change, negative = inhibition"
CCCC(=O)c1cc(O)c(O)cc1O,5.62 µM (active),–
COC(=O)c1cc(Cl)c(NC(C)=O)cc1OC,–,-7.83%
CCOc1ncc(F)c(=O)[nH]1,–,-4.8%
OC1(c2ccccc2)CCNCC1,–,1.76%
[O-][n+]1cccc(/C(Cl)=N/OC[C@@H](O)CN2CCCCC2)c1,–,-3.44%
CC1CCCCN1CCCOC(=O)c1ccc(OC2CCCCC2)cc1 (stereo not drawn),–,-4.59%
O=C1CC(c2ccc(Cl)cc2)CC(=O)N1,–,7.65%
CCCCOC(=O)CCCCCCCCC(=O)OCCCC,–,-1.19%
CCOc1ccccc1OCC1CNCCO1 (stereo not drawn),–,-5.29%
CC(NC(CCc1ccccc1)C(=O)O)C(=O)N1C(=O)N(C)CC1C(=O)O (stereo not drawn),–,8.19%
CN1N=C(C(N)=O)CCC1=O,–,5.1%
NCCCC(N)CC(=O)NCC1NC(=O)C(CO)NC(=O)C(N)CNC(=O)C(C2CCN=C(N)N2)NC(=O)C(=CNC(N)=O)NC1=O (stereo not drawn) (H-[Dap]S[Dap](ξβ3hOrn)[ΔAla(3-NHCONH2)][X10]; lactam 1-C; configuration not given here),–,-2.82% [at 0.59 µM]
O=C(O)/C=C(\CC(=O)O)C(=O)O,–,-0.852%
O=C(CS(=O)Cc1ccco1)NC/C=C\COc1cc(CN2CCCCC2)ccn1 (stereo not drawn),–,-2.37%
CN1CCC(Nc2ncc3ncnc(Nc4ccc(F)c(Cl)c4)c3n2)CC1,inactive,–
O=C(OCC(O)CO)c1ccccc1Nc1ccnc2c(C(F)(F)F)cccc12 (stereo not drawn),–,-9.45%
CCc1cccc2c(CCO)c[nH]c12,–,2.38%
O=C1c2ccccc2CCc2ccccc21,–,-1.93%
CCOC(=O)N1CCC(n2c(=O)[nH]c3cc(Cl)ccc32)CC1,–,0.623%

Compound,Potency,"activity change, negative = inhibition"
COc1ccc([C@@H]2Sc3ccccc3NC(=O)[C@@H]2O)cc1,–,1.23%
CN1CCC(=C2c3ccccc3CCc3cccnc32)CC1,–,-0.254%
COc1ccc2c(c1)CCCC2=O,–,1.47%
Nc1ccc(C(=O)OCC(O)CO)cc1 (stereo not drawn),–,-4.17%
Cc1ncc(CO)c(CO)c1O,–,-3.06%
Cc1cccc(C)c1NC(=O)c1cc(S(N)(=O)=O)c(Cl)cc1O,–,-3.99%
CC1(C)O[C@@H]2C[C@H]3[C@@H]4C[C@H](F)C5=CC(=O)C=C[C@]5(C)[C@@]4(F)[C@@H](O)C[C@]3(C)[C@]2(C(=O)CO)O1,–,1.39%
CCCc1ncc(C(=O)O)s1,–,-3.21%
CCN1CCCC1CN (stereo not drawn),–,3.45%
COc1ccc2nc(SCc3ncc(C)c(OC)c3C)[nH]c2c1,–,-0.0847%
CC(C)C(=O)OCc1cccc(OC(=O)[C@@H]2N3C(=O)[C@@H](NC(=O)Cc4ccccc4)[C@H]3SC2(C)C)c1,–,-7.78%
CNC(=O)c1cnn(-c2nc(N)c3ncn([C@@H]4O[C@H](CO)[C@@H](O)[C@H]4O)c3n2)c1,–,-5.9%
CC(C)(Oc1ccc(Cl)cc1)C(=O)OCCCOC(=O)C(C)(C)Oc1ccc(Cl)cc1,–,-10.9%
CCN(CC)CC(=O)Oc1ccc(NC(C)=O)cc1,–,2.57%
CCOCCn1c(C2CCN(CCc3ccc(C(C)(C)C(=O)O)cc3)CC2)nc2ccccc21,–,-3.83%
CCOC(=O)c1ccc(O)c(O)c1,–,-3.25%
Nc1nc2ccccc2n1Cc1ccc(F)cc1,–,3.02%
CCC(=O)Oc1ccc2c(c1)CC[C@@H]1[C@@H]2CC[C@@]2(C)[C@H]1C[C@@H](OC(=O)CC)[C@@H]2OC(=O)CC,–,-14.8%
O=C(c1cc(O)c(O)c(O)c1)c1ccc(O)c(O)c1O,0.891 µM (active),–
